# Test results published in ChEMBL document CHEMBL1961873, “Compounds: GSK PKIS; Assays: Nanosyn kinase panel” (2012).
# Columns and labels:
# [1] = molecular target: Mitogen-activated protein kinase 3 (Homo sapiens) (UniProt P27361); conditions: at 1 µM;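 also: values are mean percent inhibition of MAPK3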
# [2] = molecular target: SRSF protein kinase 3 (Homo sapiens) (UniProt Q9UPE1); conditions: at 0.1 µM
# [3] = molecular target: SRSF protein kinase 3 (Homo sapiens) (UniProt Q9UPE1); conditions: at 1 µM
# [4] = molecular target: Mitogen-activated protein kinase 14 (Homo sapiens) (UniProt Q16539); conditions: at 0.1 µM
# [5] = molecular target: Mitogen-activated protein kinase 14 (Homo sapiens) (UniProt Q16539); conditions: at 1 µM
# [6] = molecular target: Mitogen-activated protein kinase 11 (Homo sapiens) (UniProt Q15759); conditions: at 0.1 µM
# [7] = molecular target: Mitogen-activated protein kinase 11 (Homo sapiens) (UniProt Q15759); conditions: at 1 µM
# [8] = molecular target: T1, Mitogen-activated protein kinase 13 (Homo sapiens) (UniProt O15264); conditions: at 0.1 µM
# T1 sequence (whole entry): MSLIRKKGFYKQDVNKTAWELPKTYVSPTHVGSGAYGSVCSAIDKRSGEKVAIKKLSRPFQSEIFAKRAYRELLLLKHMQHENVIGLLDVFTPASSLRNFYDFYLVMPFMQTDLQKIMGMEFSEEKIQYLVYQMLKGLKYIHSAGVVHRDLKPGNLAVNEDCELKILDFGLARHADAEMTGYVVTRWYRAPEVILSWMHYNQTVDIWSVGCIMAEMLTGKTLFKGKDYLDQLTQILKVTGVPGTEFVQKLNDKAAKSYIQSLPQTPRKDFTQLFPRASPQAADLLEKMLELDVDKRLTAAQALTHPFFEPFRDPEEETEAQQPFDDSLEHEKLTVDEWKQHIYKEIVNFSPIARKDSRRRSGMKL
# [9] = molecular target: T1, Mitogen-activated protein kinase 13 (Homo sapiens); conditions: at 1 µM
# [10] = molecular target: T2, Mitogen-activated protein kinase 12 (Homo sapiens) (UniProt P53778); conditions: at 0.1 µM
# T2 sequence (whole entry): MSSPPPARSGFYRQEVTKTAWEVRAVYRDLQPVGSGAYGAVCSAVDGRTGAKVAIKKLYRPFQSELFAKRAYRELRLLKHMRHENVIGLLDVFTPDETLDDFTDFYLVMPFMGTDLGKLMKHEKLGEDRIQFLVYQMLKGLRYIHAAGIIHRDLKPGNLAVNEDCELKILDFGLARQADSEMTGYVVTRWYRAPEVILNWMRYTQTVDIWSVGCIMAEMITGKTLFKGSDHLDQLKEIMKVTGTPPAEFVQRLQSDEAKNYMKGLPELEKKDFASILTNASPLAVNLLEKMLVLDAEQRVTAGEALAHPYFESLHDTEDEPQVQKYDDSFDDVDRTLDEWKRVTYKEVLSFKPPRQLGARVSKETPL
# [11] = molecular target: T2, Mitogen-activated protein kinase 12 (Homo sapiens); conditions: at 1 µM
# [12] = molecular target: SRSF protein kinase 1 (Homo sapiens) (UniProt Q96SB4); conditions: at 0.1 µM
# [13] = molecular target: SRSF protein kinase 1 (Homo sapiens) (UniProt Q96SB4); conditions: at 1 µM
# [14] = molecular target: Phosphatidylinositol 4,5-bisphosphate 3-kinase catalytic subunit alpha isoform (Homo sapiens) (UniProt P42336); conditions: at 0.1 µM
# [15] = molecular target: Phosphatidylinositol 4,5-bisphosphate 3-kinase catalytic subunit alpha isoform (Homo sapiens) (UniProt P42336); conditions: at 1 µM
# [16] = molecular target: T3, Phosphatidylinositol 4,5-bisphosphate 3-kinase catalytic subunit delta isoform (Homo sapiens) (UniProt O00329); conditions: at 0.1 µM
# T3 sequence (whole entry): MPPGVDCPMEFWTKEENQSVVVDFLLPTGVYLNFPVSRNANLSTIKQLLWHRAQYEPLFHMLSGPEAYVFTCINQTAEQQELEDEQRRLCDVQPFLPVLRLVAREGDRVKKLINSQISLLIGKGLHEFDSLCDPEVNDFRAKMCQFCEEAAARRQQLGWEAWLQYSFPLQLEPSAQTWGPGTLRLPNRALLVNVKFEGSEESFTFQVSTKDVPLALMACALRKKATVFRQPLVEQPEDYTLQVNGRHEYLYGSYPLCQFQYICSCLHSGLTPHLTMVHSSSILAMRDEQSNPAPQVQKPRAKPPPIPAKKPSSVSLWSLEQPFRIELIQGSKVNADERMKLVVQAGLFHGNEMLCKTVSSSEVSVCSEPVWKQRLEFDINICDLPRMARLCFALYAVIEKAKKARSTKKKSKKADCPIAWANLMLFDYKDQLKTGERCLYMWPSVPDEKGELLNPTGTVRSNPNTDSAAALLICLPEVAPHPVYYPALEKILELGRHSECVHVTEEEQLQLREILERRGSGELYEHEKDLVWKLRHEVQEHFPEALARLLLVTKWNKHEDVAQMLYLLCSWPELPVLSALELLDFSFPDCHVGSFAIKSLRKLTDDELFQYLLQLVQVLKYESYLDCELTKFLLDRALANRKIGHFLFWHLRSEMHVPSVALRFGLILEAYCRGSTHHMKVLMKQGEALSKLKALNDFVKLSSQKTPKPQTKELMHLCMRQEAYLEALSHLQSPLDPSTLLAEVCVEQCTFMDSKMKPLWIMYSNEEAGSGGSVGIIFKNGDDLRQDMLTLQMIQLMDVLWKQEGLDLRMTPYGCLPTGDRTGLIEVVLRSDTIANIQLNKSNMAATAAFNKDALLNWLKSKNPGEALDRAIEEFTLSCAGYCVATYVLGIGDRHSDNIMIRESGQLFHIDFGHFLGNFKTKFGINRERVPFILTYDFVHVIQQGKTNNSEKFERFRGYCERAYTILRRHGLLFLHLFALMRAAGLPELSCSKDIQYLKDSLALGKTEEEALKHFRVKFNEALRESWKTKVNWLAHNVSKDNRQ
# [17] = molecular target: T3, Phosphatidylinositol 4,5-bisphosphate 3-kinase catalytic subunit delta isoform (Homo sapiens); conditions: at 1 µM
# [18] = molecular target: Phosphatidylinositol 4-kinase beta (Homo sapiens) (UniProt Q9UBF8); conditions: at 0.1 µM
# [19] = molecular target: Phosphatidylinositol 4-kinase beta (Homo sapiens) (UniProt Q9UBF8); conditions: at 1 µM
# [20] = molecular target: Sphingosine kinase 1 (Homo sapiens) (UniProt Q9NYA1); conditions: at 0.1 µM;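 also: mean percent inhibition of SPHK1 activity, measured within the GSK PKIS screening panel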
# Chain of Sphingosine kinase 1 (Homo sapiens) (Q9NYA1 whole entry): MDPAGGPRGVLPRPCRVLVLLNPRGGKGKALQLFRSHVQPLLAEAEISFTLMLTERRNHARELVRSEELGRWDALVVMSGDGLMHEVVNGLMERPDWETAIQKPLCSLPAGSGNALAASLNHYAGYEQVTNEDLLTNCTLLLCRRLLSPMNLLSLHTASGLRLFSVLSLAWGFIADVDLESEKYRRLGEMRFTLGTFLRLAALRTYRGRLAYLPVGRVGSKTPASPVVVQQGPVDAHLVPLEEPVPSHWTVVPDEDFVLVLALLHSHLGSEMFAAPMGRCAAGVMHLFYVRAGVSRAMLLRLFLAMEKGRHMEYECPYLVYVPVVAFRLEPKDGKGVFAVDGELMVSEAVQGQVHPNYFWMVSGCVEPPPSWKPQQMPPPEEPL
# Chain of SRSF protein kinase 3 (Homo sapiens) (Q9UPE1 whole entry): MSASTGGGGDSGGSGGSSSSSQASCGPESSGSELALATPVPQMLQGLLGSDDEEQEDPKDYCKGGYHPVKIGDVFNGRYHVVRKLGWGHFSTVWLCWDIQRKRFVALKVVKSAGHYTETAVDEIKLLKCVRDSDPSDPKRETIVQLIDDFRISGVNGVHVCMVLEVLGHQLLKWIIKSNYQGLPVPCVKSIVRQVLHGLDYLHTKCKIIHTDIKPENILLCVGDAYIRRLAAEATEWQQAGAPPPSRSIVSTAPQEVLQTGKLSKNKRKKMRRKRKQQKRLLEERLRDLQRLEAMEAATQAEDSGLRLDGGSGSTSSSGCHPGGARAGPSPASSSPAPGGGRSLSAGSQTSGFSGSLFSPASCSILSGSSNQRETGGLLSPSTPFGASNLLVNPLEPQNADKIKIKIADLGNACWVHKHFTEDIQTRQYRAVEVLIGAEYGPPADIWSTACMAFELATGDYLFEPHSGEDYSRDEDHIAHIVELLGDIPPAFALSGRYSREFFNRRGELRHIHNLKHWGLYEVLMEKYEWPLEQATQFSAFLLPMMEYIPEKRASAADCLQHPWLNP
# Chain of Mitogen-activated protein kinase 14 (Homo sapiens) (Q16539 whole entry): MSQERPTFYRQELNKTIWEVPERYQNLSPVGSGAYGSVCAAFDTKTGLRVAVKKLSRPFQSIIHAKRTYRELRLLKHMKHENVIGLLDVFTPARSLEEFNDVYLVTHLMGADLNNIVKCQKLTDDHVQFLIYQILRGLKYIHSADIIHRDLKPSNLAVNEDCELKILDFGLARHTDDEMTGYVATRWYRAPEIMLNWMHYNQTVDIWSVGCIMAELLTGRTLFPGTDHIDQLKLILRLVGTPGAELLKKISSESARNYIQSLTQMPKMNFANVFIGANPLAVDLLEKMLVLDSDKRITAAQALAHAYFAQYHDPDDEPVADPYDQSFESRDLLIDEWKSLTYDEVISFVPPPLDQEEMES
# Chain of Phosphatidylinositol 4,5-bisphosphate 3-kinase catalytic subunit alpha isoform (Homo sapiens) (P42336 whole entry, canonical isoform): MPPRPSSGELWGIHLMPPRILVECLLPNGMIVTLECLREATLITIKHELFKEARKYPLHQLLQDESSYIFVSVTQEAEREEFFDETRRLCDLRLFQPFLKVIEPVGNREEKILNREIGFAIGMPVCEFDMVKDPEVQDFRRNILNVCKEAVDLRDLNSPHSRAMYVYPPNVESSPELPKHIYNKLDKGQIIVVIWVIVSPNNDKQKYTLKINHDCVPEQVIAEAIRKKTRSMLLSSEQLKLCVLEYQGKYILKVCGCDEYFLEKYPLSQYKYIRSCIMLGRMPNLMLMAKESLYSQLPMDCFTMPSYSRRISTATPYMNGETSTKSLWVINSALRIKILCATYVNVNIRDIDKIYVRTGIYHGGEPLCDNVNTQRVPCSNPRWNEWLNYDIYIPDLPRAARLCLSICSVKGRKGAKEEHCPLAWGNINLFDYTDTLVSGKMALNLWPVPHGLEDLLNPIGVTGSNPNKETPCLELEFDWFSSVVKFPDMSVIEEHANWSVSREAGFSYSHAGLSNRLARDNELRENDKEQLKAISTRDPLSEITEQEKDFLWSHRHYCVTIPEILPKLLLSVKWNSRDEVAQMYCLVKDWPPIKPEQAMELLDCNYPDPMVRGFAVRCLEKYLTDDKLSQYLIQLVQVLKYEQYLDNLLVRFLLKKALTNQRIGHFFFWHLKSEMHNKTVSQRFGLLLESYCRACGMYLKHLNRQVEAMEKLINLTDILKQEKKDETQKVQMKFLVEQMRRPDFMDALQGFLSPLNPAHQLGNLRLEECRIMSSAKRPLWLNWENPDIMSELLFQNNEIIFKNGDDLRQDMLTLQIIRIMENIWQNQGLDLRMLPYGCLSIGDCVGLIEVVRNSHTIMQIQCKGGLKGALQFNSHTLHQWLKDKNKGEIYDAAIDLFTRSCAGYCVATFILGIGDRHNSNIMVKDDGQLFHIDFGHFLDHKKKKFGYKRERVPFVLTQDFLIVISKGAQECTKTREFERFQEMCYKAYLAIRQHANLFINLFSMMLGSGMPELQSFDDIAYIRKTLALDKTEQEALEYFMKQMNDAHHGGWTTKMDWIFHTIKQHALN
# Chain of Mitogen-activated protein kinase 11 (Homo sapiens) (Q15759 whole entry): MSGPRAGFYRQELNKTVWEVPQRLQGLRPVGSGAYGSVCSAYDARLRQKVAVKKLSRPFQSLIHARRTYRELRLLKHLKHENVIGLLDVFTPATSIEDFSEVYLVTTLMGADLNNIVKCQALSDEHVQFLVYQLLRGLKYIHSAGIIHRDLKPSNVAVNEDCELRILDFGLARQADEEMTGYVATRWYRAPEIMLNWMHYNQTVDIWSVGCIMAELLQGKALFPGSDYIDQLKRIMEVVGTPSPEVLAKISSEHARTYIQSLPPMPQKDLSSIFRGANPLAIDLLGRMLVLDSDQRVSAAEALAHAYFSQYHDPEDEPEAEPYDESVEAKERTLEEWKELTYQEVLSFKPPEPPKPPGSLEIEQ
# Chain of Phosphatidylinositol 4-kinase beta (Homo sapiens) (Q9UBF8 2-816 limits assumed): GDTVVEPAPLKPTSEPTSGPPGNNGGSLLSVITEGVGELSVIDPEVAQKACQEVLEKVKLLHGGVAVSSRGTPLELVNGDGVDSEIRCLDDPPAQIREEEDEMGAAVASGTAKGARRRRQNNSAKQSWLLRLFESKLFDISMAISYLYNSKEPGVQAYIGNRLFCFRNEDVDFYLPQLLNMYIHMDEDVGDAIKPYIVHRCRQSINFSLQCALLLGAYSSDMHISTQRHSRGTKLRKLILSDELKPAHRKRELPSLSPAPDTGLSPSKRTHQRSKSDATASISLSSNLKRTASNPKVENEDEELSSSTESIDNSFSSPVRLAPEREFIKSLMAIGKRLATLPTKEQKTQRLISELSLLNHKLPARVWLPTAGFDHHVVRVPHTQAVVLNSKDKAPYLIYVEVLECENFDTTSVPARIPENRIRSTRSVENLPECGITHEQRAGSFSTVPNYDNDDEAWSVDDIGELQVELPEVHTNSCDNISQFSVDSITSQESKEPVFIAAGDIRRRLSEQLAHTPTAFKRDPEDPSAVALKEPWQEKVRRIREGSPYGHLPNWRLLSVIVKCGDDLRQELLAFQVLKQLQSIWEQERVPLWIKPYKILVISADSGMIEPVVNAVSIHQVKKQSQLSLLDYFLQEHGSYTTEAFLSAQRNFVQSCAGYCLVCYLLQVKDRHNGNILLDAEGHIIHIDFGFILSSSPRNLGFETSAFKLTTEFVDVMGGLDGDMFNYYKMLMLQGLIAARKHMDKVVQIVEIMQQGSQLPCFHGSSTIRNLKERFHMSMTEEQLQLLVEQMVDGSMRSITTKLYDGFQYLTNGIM
# Chain of Mitogen-activated protein kinase 3 (Homo sapiens) (P27361 whole entry): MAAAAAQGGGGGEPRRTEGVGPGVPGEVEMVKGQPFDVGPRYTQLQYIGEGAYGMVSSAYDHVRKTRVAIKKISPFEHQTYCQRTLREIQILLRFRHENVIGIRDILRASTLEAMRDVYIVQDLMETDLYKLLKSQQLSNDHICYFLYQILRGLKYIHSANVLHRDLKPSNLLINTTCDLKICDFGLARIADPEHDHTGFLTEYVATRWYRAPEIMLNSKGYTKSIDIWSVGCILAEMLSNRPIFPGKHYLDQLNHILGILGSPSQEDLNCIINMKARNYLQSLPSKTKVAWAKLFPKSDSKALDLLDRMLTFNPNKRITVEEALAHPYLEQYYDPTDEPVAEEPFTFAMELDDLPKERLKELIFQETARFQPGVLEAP
# Chain of SRSF protein kinase 1 (Homo sapiens) (Q96SB4 whole entry, canonical isoform): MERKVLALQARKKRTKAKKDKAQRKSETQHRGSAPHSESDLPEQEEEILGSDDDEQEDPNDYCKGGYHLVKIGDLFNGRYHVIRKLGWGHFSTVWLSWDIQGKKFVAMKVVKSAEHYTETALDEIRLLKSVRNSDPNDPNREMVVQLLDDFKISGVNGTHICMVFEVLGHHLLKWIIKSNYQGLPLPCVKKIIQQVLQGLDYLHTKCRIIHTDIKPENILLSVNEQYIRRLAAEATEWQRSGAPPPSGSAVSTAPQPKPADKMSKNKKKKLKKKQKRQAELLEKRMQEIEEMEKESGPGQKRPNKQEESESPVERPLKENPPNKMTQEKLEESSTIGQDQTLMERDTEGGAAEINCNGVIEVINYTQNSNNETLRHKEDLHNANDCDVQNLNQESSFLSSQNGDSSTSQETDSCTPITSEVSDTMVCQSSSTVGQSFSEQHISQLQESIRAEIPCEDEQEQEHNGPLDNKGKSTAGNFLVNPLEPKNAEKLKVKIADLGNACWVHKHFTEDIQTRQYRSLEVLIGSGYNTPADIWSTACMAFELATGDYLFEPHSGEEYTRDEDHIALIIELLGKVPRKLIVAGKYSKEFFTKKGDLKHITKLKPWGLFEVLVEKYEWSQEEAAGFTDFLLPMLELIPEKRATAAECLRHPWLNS
SMILES,inhibition [1] [%],inhibition [2] [%],inhibition [3] [%],inhibition [4] [%],inhibition [5] [%],inhibition [6] [%],inhibition [7] [%],inhibition [8] [%],inhibition [9] [%],inhibition [10] [%],inhibition [11] [%],inhibition [12] [%],inhibition [13] [%],inhibition [14] [%],inhibition [15] [%],inhibition [16] [%],inhibition [17] [%],inhibition [18] [%],inhibition [19] [%],inhibition [20] [%]
Cn1cc(C=C2C(=O)Nc3cccnc32)c2ccccc21,2.73,-0.25,-0.47,3.62,7.85,3.65,5.58,-0.63,2.23,2.25,2.65,-3.21,-4.48,2.82,7.17,1.38,3.54,0.42,4.05,-3.04
CS(=O)(=O)CCNCc1ccc(-c2ccc3ncnc(Nc4ccc(OCc5ccccc5)c(Cl)c4)c3c2)o1,0.5,2.57,4.72,-0.17,3.25,-1.17,0.8,0.47,2.09,1.33,6.3,-1.42,1.52,-1.12,-0.19,-2.16,-1.17,-0.03,3.61,1.23
CCCN1CCC=C(c2ccc(Nc3nc(Nc4ccccc4C(N)=O)c4cc[nH]c4n3)c(C)c2)C1,11.3,4.11,12.7,4.64,7.87,2.75,7.8,4.35,8.15,3.52,6.14,-2.75,12,4.1,19.9,1.79,17.8,-1.7,-0.01,0.57
Cc1cccc(-c2n[nH]cc2-c2ccc3ncccc3n2)n1,0.82,-1.48,-0.43,2.51,12,-0.93,0.8,1.23,-0.48,0.84,0.57,-1.35,-1.16,-0.95,1.78,-0.15,0.53,1.57,4.48,-2.56
COc1ccc(-c2coc3ncnc(N)c23)cc1,2.51,-0.31,-3.44,4.37,13.4,4.69,7.25,1.38,5.26,1.11,2.95,-2.53,-4.3,3.88,8.12,2.89,11.6,2.15,-0.74,-2.41
O=C1NC(=O)C(N2CCc3ccccc32)=C1c1ccc(Cl)cc1,2.62,1.04,-0.52,3.97,8.43,5.07,4.84,1.06,5.95,3.98,3.35,-1.77,-3.78,4.21,6.29,3.6,5.56,-1.76,-1.34,–
CCCN1CCC(Oc2cc(Nc3nc(Nc4cccc(F)c4C(N)=O)c4cc[nH]c4n3)c(OC)cc2Cl)CC1,2.9,0.09,3.91,0.2,3.85,0.2,0.06,0.04,-0.16,-0.75,0.42,-0.3,-0.85,-1.23,-1.07,-0.45,0.08,3.96,-2.71,0.48
COc1cc2ncn(-c3cc(OCc4ccccc4C(F)(F)F)c(C(N)=O)s3)c2cc1OC,3.77,-2.16,5.51,9.41,9.56,3.98,7.82,5.41,5.14,4.2,6.13,-1.32,0.47,4.61,18.7,2.08,15.9,-3.15,1.79,1.28
CC1=C(C(=O)Nc2ccc3[nH]ncc3c2)C(c2ccc3ccccc3c2)CC(=O)N1 (centres undefined),22.4,0.02,-0.13,3.64,5.06,-1.05,2.44,3.08,2.24,-0.44,1.97,-1.36,0.02,5.28,5.6,4.38,4.97,-1.78,0.34,1.83
NC(=O)c1cccc(Nc2nccc(Nc3cccc4[nH]ncc34)n2)c1,1.82,0.19,3.95,4.23,2.87,-1.99,3.32,-0.37,1.26,-1.53,1.3,1.99,2.55,-1.08,6.41,1.39,10.7,4.75,10.2,-1.36
COC(=O)Nc1nc2cc(Oc3cccc(NC(=O)Nc4cc(C(F)(F)F)ccc4F)c3)ccc2[nH]1,0.49,-1.97,-3.98,2.37,5.26,1.03,1.94,-4.01,-0.11,0.33,-0.42,-0.98,-3.74,-3.27,-1.03,0.19,0.17,1.18,0.44,-0.62
COc1cc2ncn(-c3cc(OCc4ccccc4Cl)c(C(N)=O)s3)c2cc1OC,1.75,-0.61,-1.33,2.7,18.4,1.39,4.07,0.95,0.78,1.88,0.85,-1.26,-1.23,0.86,19.6,0.19,18.4,-5.9,1.54,2.8
CS(=O)(=O)CCNCc1nc(-c2ccc3ncnc(Nc4ccc(F)c(Cl)c4)c3c2)cs1,3.66,2.2,1.52,2.36,5.56,2.75,5.6,2.57,1.21,0.83,1.73,-0.47,1.62,1.55,16.8,1.95,5.42,6.61,5.06,-0.56
